Source: PubChem BioAssay
Shiga inhibitor = blocks Shiga toxin action in Vero cells; Vero cells, Shiga toxin protein synthesis inhibition reporter; inhibition, % at 38.7 µM; 290,000 compounds, 9.2% hits; AID 2315; in the data active = inhibition mostly above about 28%, no sharp cut-off; inactive = mostly below about 43%
SARS PLP yeast = SARS-CoV PLP inhibition in yeast; S. cerevisiae expressing SARS-CoV PLpro, growth rescue; Potency, µM (series often up to 32.9 µM), actives largely listed as activators; 330,000 compounds, 0.19% hits; note: nearly all actives have a fitted effect of over 55% in size
Cycloheximide cs = counter-screen hit for Shiga toxin inhibitors, cycloheximide | max response, % | 300,000 compounds, 12% hits | cell reporter, cycloheximide protein synthesis inhibition counterscreen | AID 2314; in the data active = max response mostly above about 13%, no sharp cut-off; inactive = mostly below about 14%; note: read at 38.3 µM for the half of the compounds with a filed dose
NS1 function inh = blocks influenza NS1 protein function. Potency, µM (series often up to 46.1 µM). 270,000 compounds, 0.4% hits. AID 2326; note: actives are rising curves; nearly all actives have a fitted effect of over 50% in size
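Compounds were scored for reversing the slow growth caused by influenza A NS1 in S. cerevisiae, measured by optical density at 600 nm. Assay medium contained 2% galactose at pH 6.0; NS1-free yeast of the same strain were the positive control.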
Numbers stand for hits; i = inactive; ? = inconclusive; nt = no result shown; ! = a repeat was not active. Shown are actives, neighbours in structure and some others; about 12% of the full set was active somewhere. Unless noted, calls come from the whole dose curve.

SMILES	Shiga inhibitor	SARS PLP yeast	Cycloheximide cs	NS1 function inh
CCc1ccccc1NC(=S)N1N=CCC1c1ccccc1 (stereo unspecified)	i	i	16.5	i
Cc1nc2ccccc2n1CCCOc1ccccc1	47	i	21	i
COCc1cc(C)nc(SCC(=O)Nc2ccc3c(c2)OCO3)c1C#N	i	i	i	i
O=C(NCc1ccco1)c1cnc2sccn2c1=O	i	i	i	i
Cc1cc(C=C2C(=O)NC(=O)NC2=O)c(C)n1-c1cccnc1	i	i	i	?
O=C(COc1cccc(NC(=O)c2ccccc2)c1)c1ccc(F)cc1	i	i	i	i
O=C(O)c1cc(-c2ccc(/C=N/Nc3ccc(Cl)cc3)o2)ccc1Cl	i	i	i	i
CC(C)(C)c1cc(C(=O)N/N=C/c2ccc(-c3ccccc3[N+](=O)[O-])o2)n[nH]1	i	i	26	i
Cc1ccccc1CNC(=O)CCc1ccccc1	i	i	18.4	i
CC(c1ccncn1)N(C)C(=O)c1ccc2oc(Cc3ccccc3)nc2c1 (stereo unspecified)	50	i	34	i
COc1cc(-c2nc3cnccn3c2Nc2ccc(C(C)C)cc2)ccc1O	73	i	29	i
C/C(=N/NC(=O)c1ccoc1C)c1ccc(N2CCOCC2)cc1	114.7	i	62.4	i
CCC(=O)Nc1sc(C(=O)OC)c(C)c1C(=O)OC	i	i	i	i
Cc1cc(NC(=O)c2ccc3c(c2)C(=O)N(CC(C)C)C3=O)no1	i	i	i	i
CC1CCN(C(=O)CSc2nnc(CNC(=O)c3ccc(S(=O)(=O)N(C)C)cc3)o2)CC1	i	i	i	i
COC(=O)C1CC(O)CN1C(=O)Nc1cccc(C(F)(F)F)c1 (stereo unspecified)	i	i	i	i
Cc1nnc(SCc2ccc(F)cc2)s1	55	i	28	i
O=c1c2ccccc2ncn1Cc1ccc2c(c1)OCO2	i	i	i	i
CCN(CC)S(=O)(=O)c1ccc(OC)c(NC(=O)COc2ccc3c(C)cc(=O)oc3c2)c1	i	i	i	i
O=C(CSc1ccc2ccccc2c1)Nc1ccncc1	i	i	i	i
CCOc1ccc2c(c1)nc(SCC(=O)c1cccs1)n2C	81.3	i	50.5	i
CC1=C(C(=O)OCC(C)C)C2(O)C(=O)c3ccccc3C2(O)N1 (stereo unspecified)	i	i	i	i
C=CCSc1nnc(-c2ccc(Cl)cc2Cl)o1	92.2	i	43.1	i
CCOC(=O)C1CCCN(C/C(O)=C(\C#N)c2nc(-c3ccc(Cl)cc3)cs2)C1 (stereo unspecified)	i	i	i	i
Cc1nn(C)c(C(=O)NC(=S)Nc2ccccc2O)c1Cl	i	i	10	i
SMILES	Shiga inhibitor	SARS PLP yeast	Cycloheximide cs	NS1 function inh
CCOc1ccc(NC(=O)n2ncc3c(C)cccc32)cc1	48.5	i	30.5	i
CN(C)c1ccc2nc3ccc(=[N+](C)C)cc-3sc2c1	88	i	64!	nt
COc1cccc(N2CCN(S(=O)(=O)c3ccc4c(c3)NC(=O)CS4)CC2)c1	i	i	i	i
COc1ccc(C(=O)N2C(=S)NC(=O)/C2=C\c2ccc(C)cc2)cc1	i	i	22	i
O=C(COC(=O)c1ccccc1NC(=O)c1ccco1)NC1CC1	i	i	i	i
Cc1ccc(CC2CC(=O)N(c3cc(Cl)ccn3)C2=O)cc1 (stereo unspecified)	i	i	i	i
O=C(NCc1cccnc1)Nc1ccc([N+](=O)[O-])cc1	i	i	i	i
Cc1cc(C)n2c(SCC(=O)NC3CCCCC3)nnc2n1	i	i	i	i
Cn1c(=O)c2c(nc(NCCCN3CCOCC3)n2Cc2ccc(Cl)cc2)n(C)c1=O	i	i	i	?
Cn1c(=O)[nH]c(=O)c2c1nc(N/N=C/C(Br)=C/c1ccccc1)n2CCO	i	i	i	i
CC(=O)N1CCN(c2ccc(Nc3ncnc4c3oc3ccccc34)cc2)CC1	i	i	43	?
Cc1cccc(NC(=O)COC(=O)c2cc3ccccc3oc2=O)c1	i	i	i	nt
O=C(N/N=C/c1cc([N+](=O)[O-])ccc1O)NC12CC3CC(CC(C3)C1)C2	96	?	73	i
CCCc1ccc(-c2cc(NC(=O)CSc3nnc(N)s3)n(-c3ccccc3)n2)cc1	99.1	i	43.1	?
CCc1ccc(NS(=O)(=O)c2ccc3[nH]cc(C(=O)N4CCc5ccccc54)c(=O)c3c2)cc1	25	i	35	i
COc1ccc(-c2csc(NC(=O)C3CC(=O)N(c4ccc5c(c4)OCCO5)C3)n2)cc1 (stereo unspecified)	i	i	24.4	?
CC(C)Nc1ncnc2c1cnn2-c1ccc(Cl)cc1	31.0	i	21.4	i
CCCCn1c(SCc2nnc(-c3ccccc3)o2)nc2c1c(=O)n(C)c(=O)n2C	i	i	24	i
Cc1cccc(C(C)C)c1NC(=O)C1CCN(S(=O)(=O)c2ccccc2)CC1	i	i	i	i
CN(C)S(=O)(=O)c1ccc2nc(NC(=O)c3cccs3)sc2c1	70	i	41	i
CC(C)C(c1nnnn1C1CCCC1)N1CCc2ccccc21 (stereo unspecified)	i	i	i	i
O=C(Nc1cc2c(oc1=O)CCCC2=O)c1ccc(Cl)cc1	i	i	19.7	i
CN1CCN(c2ccc(NC(=O)CSc3ccccc3)cc2F)CC1	61.5	i	49.5	i
Cc1ccc2c(CC(=O)NC3=NCCS3)coc2c1	58	i	29	i
CC1([N+](=O)[O-])COC2(OC1)C(=O)Nc1ccccc12 (stereo unspecified)	i	i	i	i
Cc1cc(NC(=O)COC(=O)c2ccccc2Cl)no1	nt	i	nt	nt
